The values below come from PubChem BioAssay (EPA / NIEHS).

Structures are written as SMILES. Values joined by “and” are separate entries in the source; they are usually repeats but may differ in a detail not shown here. Equal entries are not always repeated. Active and inactive are the calls of the source. The calls were made as follows: active = hit-call score of the fitted dose curve at least 0.9, where 1 is the maximum; inactive = score below 0.9.

A short description of the assay: ATG_CRE_CIS: Attagene CIS-FACTORIAL HepG2 Assay for human cAMP Responsive Element (CRE) binding protein 3 (AID 2282926). The conditions noted are these: HepG2 CRE cis-reporter, Attagene multiplexed mRNA; actives raise or lower the signal. Put shortly:
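Capillary electrophoresis of 6-FAM-labelled, HpaI-digested PCR products quantified reporter transcripts. These came from HepG2 transiently transfected with cis-element reporters and exposed to test chemicals for 24 hours, with DMSO defining baseline activity.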
Consider `C=CC(=O)OCCN(CC)CC`, for which the AC50 was 26.9 µM (active).

As to `c1ccc2c(c1)CCC2`, the result was inactive.

For the molecule `C=CC(=C)CC/C=C(\C)CCC=C(C)C`, the call was inactive.

With `O=C(F)C(F)(F)C(F)(F)C(F)(F)C(=O)F`, the molecule was classed as inactive.

In the case of `O=C(OC(=O)C(F)(F)C(F)(F)F)C(F)(F)C(F)(F)F`, the molecule was classed as inactive.

Regarding `Cc1ccccc1OCC(=O)O`, the molecule was called inactive.

For `CCCCCCCCCCCCCC[n+]1ccccc1`, the outcome was inactive.

On to `c1cc[nH]c1`, for which the result was inactive.

`O=P(O)(O)CCC(F)(F)C(F)(F)C(F)(F)C(F)(F)C(F)(F)C(F)(F)F`: the result was inactive.

With `Clc1ccc2c(Cl)ccnc2c1`, the outcome was inactive.

With `CCCCc1ccc2ccccc2c1S(=O)(=O)O`, the molecule was classed as inactive.

In the case of `NCc1cccc(CN)c1`, the result was inactive.

As for `NC(C(F)(F)F)C(F)(F)F`, the outcome was inactive.

`FC(F)(F)N1C(F)(F)C(F)(F)OC(F)(F)C1(F)F`: the molecule was called inactive.

As to `CCCCN(C)C`, the result was inactive.

Take `O=C(O)CN(CCCN(CC(=O)O)CC(=O)O)CC(=O)O`: the outcome was inactive.

Consider `CC1CCC(C(=O)O)CC1` (stereo not drawn), for which the outcome was inactive.

For `FC(F)(F)C1(F)C(F)(F)C(F)(F)C(F)(F)C1(F)F`, the result was inactive.

Regarding `CC=O`, the result was inactive.

`CCCCCC(C)OC(=O)COc1ccc(Cl)c2cccnc12` (stereo not drawn): the call was inactive.

As for `O=C(O)C(F)(F)OC(F)(F)C(F)(F)OC(F)(F)C(F)(F)OC(F)(F)C(F)(F)C(F)(F)C(F)(F)F`, the AC50 was 37.7 µM (active) and 27.1 µM (active).

For the molecule `O=S(=O)(c1ccc(OCc2ccccc2)cc1)c1ccccc1O`, the AC50 was 14.9 µM (active).

As for `COC(O)c1ccccc1` (stereo not drawn), the molecule was called inactive.

As for `C=Cc1ccc(O)c(OC)c1`, the result was inactive.

Take `COC1=CC(=O)C[C@@H](C)[C@]12Oc1c(Cl)c(OC)cc(OC)c1C2=O`: the AC50 was 130 µM (active).

On to `CCCCCc1ccc(O)cc1`, for which the molecule was called inactive.

On to `C=CC(=O)OCCC(F)(F)C(F)(F)C(F)(F)C(F)(F)C(F)(F)C(F)(F)F`, for which the molecule was called inactive.

In the case of `CC(C)CCOCCC(C)C`, the call was inactive.

As to `O=C(O)C(=O)O`, the outcome was inactive.

Consider `C[C@]12CC[C@@H]3c4ccc(O)cc4CC[C@H]3[C@@H]1C[C@@H](O)[C@@H]2O`, for which the molecule was called inactive.

For the molecule `CCOC=O`, the call was inactive.

Regarding `CCOCCOCC`, the call was inactive.

Turning to `CC(C)(O)C(=O)c1ccccc1`, the molecule was called inactive.

As for `C=CC(F)(F)C(F)(F)C(F)(F)C(F)(F)F`, the call was inactive.

In the case of `O=S(=O)(O)C(F)(F)C(F)(F)C(F)(F)C(F)(F)C(F)(F)C(F)(F)C(F)(F)C(F)(F)C(F)(F)C(F)(F)F`, the call was inactive.

Turning to `CCOC(OCC)C(=O)c1ccccc1`, the molecule was called inactive.

With `C[C@]12CC[C@@H]3c4ccc(O)cc4CC[C@H]3[C@@H]1CC[C@@H]2OC(=O)CCC1CCCC1`, the molecule was classed as inactive.

`CCCCCCCCC1CCC(=O)O1` (stereo not drawn): the outcome was inactive.

For orientation: AC50 means the concentration at which the activity in the assay is half-maximal.
